ChEMBL document CHEMBL4513216, “Probing the Open Global Health Chemical Diversity Library for Multistage-Active Starting Points for Next-Generation Antimalarials” (ACS Infect Dis, 2020)
Hit rate of the full screen: of about 69,000 compounds, about 8,600 (12%) showed an effect of 50% or more. The list comes from a sample in which strong results are over-represented; it also holds similar structures and randomly drawn compounds.

Tested on: Plasmodium berghei
Assay: Screen against P. berghei liver stage (PbLuc), transformed with Luciferase, at 10uM
Format: functional, HepG2
Settings: tested at 10 uM

Compared with `O=C1CCNc2ccc(F)cc2CN1Cc1ccco1`, `O=c1[nH]c(N2CCOCC2)nc2c1CN(Cc1cccnc1)CC2` is lower in INHIBITION: 1.8% for the first, -4.51% for the second.

Going from `Cc1ccc(-c2nc(C3CCN(C(=O)c4cnn(C)c4)CC3)no2)cn1` to `CC(C)Cc1cc(C(=O)N2CCC(Oc3cccnc3)CC2)n(C)n1`, the INHIBITION falls from 30.5% to 5.11%.

Going from `O=C1CCCN1CCCC(=O)N1CCC2(CC1)[C@H](O)C[C@@H]2O` to `O=C1CC2(CCCCN2C(=O)c2ccsc2)CN1CC1CC1` (configuration not stated), the INHIBITION rises from 9.56% to 37.4%.

Compared with `CN(Cc1nc(Cc2cccc(C(F)(F)F)c2)no1)CC1CCCCO1` (configuration not stated), `CCc1csc(C2CCCN(C(=O)c3ccco3)C2)n1` (configuration not stated) is lower in INHIBITION: 42.1% for the first, 19.6% for the second.

First: CNC(=O)COc1cccc(CNC(=O)c2c(C)noc2C(C)C)c1
Second: COc1cccc(CNC(=O)c2cc(C)nc(N3CCCCC3)n2)c1
The INHIBITION of the first is higher: 37.4% for the first, 4.97% for the second.

First: Cc1cc(C)c2nc(CN3CC[C@@H](O)C3)cc(O)c2c1
Second: Cc1cc(C)c2nc(CN3CCOCC(O)C3)cc(O)c2c1 (configuration not stated)
The INHIBITION of the first is higher: 20.1% for the first, 17.6% for the second.

Going from `Cc1cc(C)c2nc(CN3CCC(CN)CC3)cc(O)c2c1` to `Cc1cc(C)c2nc(CN3CCC(CN)C3)cc(O)c2c1` (configuration not stated), the INHIBITION falls from 34.9% to -8.75%.

Going from `Cc1cc(C)c2nc(CN3CCCC(c4cc[nH]n4)C3)cc(O)c2c1` (configuration not stated) to `COC1CCCN(Cc2cc(O)c3cc(C)cc(C)c3n2)C1` (configuration not stated), the INHIBITION falls from 78.5% to 61.2%.

Compared with `CS(=O)(=O)CCn1ccc(NC(=O)Cc2ccccc2Cl)n1`, `COCCn1cnc2ccc(NC(=O)c3ccccn3)cc2c1=O` is lower in INHIBITION: 25.2% for the first, 19.4% for the second.

Going from `CSCCC(Nc1nc(C)cc(C)n1)C(=O)NC1CC1` (configuration not stated) to `CC(=O)N1CCC(C)(c2cc(C(=O)NCC3CC3)nc(C)n2)CC1`, the INHIBITION rises from -15.4% to 9.075%.

First: NC(=O)C1CN(c2ccc3cc(Br)ccc3n2)CCO1 (configuration not stated)
Second: NC(=O)C1CN(c2ccc(Br)cn2)CCO1 (configuration not stated)
The INHIBITION of the first is lower: 37.1% for the first, 69.7% for the second.

Compared with `Cc1ccccc1CSc1nc(N)cc(N2CCOC(C(N)=O)C2)n1` (configuration not stated), `CC(C)Cc1cc(C(=O)N2CC(OCc3ccccc3F)C2)n(C)n1` is higher in INHIBITION: -19.2% for the first, 43.2% for the second.

Compared with `c1ccc(CN2CCCn3nnc(COc4ccccn4)c3C2)nc1`, `c1ccc(OCc2nnn3c2CN(c2ncccn2)CCC3)nc1` is higher in INHIBITION: 24.9% for the first, 57.1% for the second.

First: CC(=O)NCc1nnn2c1CN(c1ncccn1)CCC2
Second: CC(=O)NCc1nnn2c1CN(c1ncc(C)cn1)CCC2
The INHIBITION of the first is higher: 54.8% for the first, 21.3% for the second.

First: c1cnc(N2CCCn3nnc(COCC4CC4)c3C2)nc1
Second: OCCOCc1nnn2c1CN(c1ncccn1)CCC2
The INHIBITION of the first is lower: 18.7% for the first, 43.8% for the second.

First: CN(C)C(=O)NCc1nnn2c1CN(CC1CCOCC1)CCC2
Second: CCS(=O)(=O)N1CCCn2nnc(CNC(C)=O)c2C1
The INHIBITION of the first is lower: -51% for the first, 52.1% for the second.

Going from `CCS(=O)(=O)N1CCCn2nnc(Cn3cccc3)c2C1` to `Cn1ccc(C2CCCCN2C(=O)c2cccc(Cn3cccn3)c2)n1` (configuration not stated), the INHIBITION falls from 36.5% to 15%.

First: O=C(c1ccco1)N1CC[C@H]2C[C@@H](c3nccs3)O[C@@H]2C1
Second: Cn1ccc(C2CCCCCN2C(=O)c2cccnc2)n1 (configuration not stated)
The INHIBITION of the first is lower: -7.59% for the first, -1.16% for the second.

Going from `CCn1nc(CC(C)C)cc1C(=O)N1CC(c2ccncc2)C1` to `CCn1nc(CC(C)C)cc1C(=O)N1CC[C@@H](O)C1`, the INHIBITION falls from 57.4% to 26.8%.

Compared with `COc1cccc(OC2CN(C(=O)CCn3cnc4ccccc43)C2)c1`, `COc1cccc(OC2CN(C(=O)Cn3nc4ccccc4n3)C2)c1` is lower in INHIBITION: 70% for the first, 28.7% for the second.

First: COc1cccc(OC2CN(C(=O)c3c(C)noc3C)C2)c1
Second: COc1cccc(OC2CN(C(=O)c3sccc3C)C2)c1
The INHIBITION of the first is lower: -57.7% for the first, -17.6% for the second.

Compared with `O=C(CCn1cnc2ccccc21)N1CCN2CCCCC2C1` (configuration not stated), `Cn1ccc(C2CCCCN2C(=O)c2cccc(-n3cccn3)c2)n1` (configuration not stated) is higher in INHIBITION: 40.1% for the first, 56.1% for the second.

First: COc1cccc(OC2CN(C(=O)CCn3cnnn3)C2)c1
Second: COc1cccc(OC2CN(C(=O)c3cc(CC(C)C)nn3C)C2)c1
The INHIBITION of the first is lower: 55.9% for the first, 79.2% for the second.

Compared with `CCn1nc(CC(C)C)cc1C(=O)N1C[C@H](O)[C@@H](N2CCCCC2)C1`, `Cc1ccc(C(NC(=O)C2CCC(O)CC2)c2cccnc2)cc1C` (configuration not stated) is lower in INHIBITION: 29.7% for the first, 7.84% for the second.

First: Cc1ccc(CNC(=O)NCCCO)cc1
Second: Cc1ccccc1S(=O)(=O)NC(=O)C1(c2ccccc2)CCC1
The INHIBITION of the first is lower: 0.914% for the first, 35.2% for the second.

First: Cc1ccc(S(=O)(=O)NC(C)(C)CN)c(F)c1
Second: O=S(=O)(NCCCn1cncn1)c1ccc2c(c1)OCCCO2
The INHIBITION of the first is lower: -21.8% for the first, 49% for the second.
